Shown are actives, neighbours in structure and some others; about 1.9% of the full set was active somewhere.
p53null 39C tox: selectivity test: cytotoxicity in p53 null cells, nonpermissive temperature; H1299 p53-null (neo) cells, 39C, ATPlite viability, 24 h; actives 0.97% (n = 55,000); Potency, µM (highest dose often 46.1 µM), for inactives: at the highest dose activity, negative = cell killing, most hits filed as cytotoxic; AID 904;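 also: 0% = DMSO only and -100% = full killing by 100 µM tamoxifen; nearly all actives have a fitted effect of over 50% in size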
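H1299 lung cancer cells, p53-null (H1299-neo) or expressing p53 A138V (H1299-p53A138V), were plated overnight at 37C, then exposed to compounds at up to 46 uM for 24 hr at 39C. Viability was read by ATP-based luminescence.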
p53null 32C kill: selectivity test: cytotoxicity in p53 null cells, permissive temperature; H1299-neo p53 null cells, ATP luminescence, 24 h, 32C; Potency, µM (titrated, usually from 46.1 µM), for inactives: at the top dose activity change, negative = cytotoxicity, most hits filed as cytotoxic; actives 0.62% (n = 55,000); AID 903;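 also: 0% = DMSO only and -100% = full killing by 100 µM tamoxifen; nearly all actives have a fitted effect of over 55% in size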
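Cytotoxicity: H1299-neo (no p53), 32C, 24 h treatment. Concentrations up to 46 uM. Readout cellular ATP, luminescence. Normalization to DMSO basal and tamoxifen 100 uM maximal kill.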
HTT promoter inh: HTT promoter inhibition; HEK293 HTT promoter firefly luciferase reporter, 24 h; Potency, µM (doses to about 57.5 µM), without a hit: at the top dose activity change, negative = inhibition, hits mostly inhibitors; actives 0.93% (n = 48,000); AID 1508623; also: nearly all actives have a fitted effect of over 50% in size
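Firefly luciferase readout (Dual-Glo, 10 min RT) after 24 h, 37 °C compound exposure (final up to 57.5 uM) of HEK293 reporter cells cultured 24 h beforehand; PTC124 at 50 uM final as control inhibitor; activity scaled vehicle 0%, zero RLU -100%.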
HTT-AS act: HTT-AS promoter activation. AID 1508624. actives 0.24% (n = 48,000). HEK293 HTT-AS promoter firefly luciferase reporter, 24 h; response scale: percent change from vehicle, -100% = no light. Potency, µM (titrated, usually from 57.5 µM), for the others: at the top dose activity change, positive = activation, hits mostly activators; also: nearly all actives have a fitted effect of over 55% in size
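Firefly luciferase signal from promoter-reporter HEK293 cells was scaled between vehicle (0%) and zero RLU (-100%). Compounds were tested at final concentrations of up to 57.5 uM over 24 h at 37 degrees C. PTC124 at 50 uM final served as control inhibitor.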
Active calls of the source: *; ? = inconclusive; · = no result given; [ ] = another dose, or the depositor's remark. Calls follow the shape of the dose curve; as a rule, active = well fitted curve in the direction sought with a large enough effect; inconclusive = small, poorly fitted or top-dose-only effect, or another doubt; inactive = no such curve, though single readings can be large; an effect the other way counts as inactive or inconclusive. Potency is read from the fitted curve at half-maximal effect.

SMILES | p53null 39C tox | p53null 32C kill | HTT promoter inh | HTT-AS act
CO[C@@H](C(=O)N1Cc2[nH]nc(NC(=O)c3ccc(N4CCN(C)CC4)cc3)c2C1)c1ccccc1 | · | · | -14.6% | -28.5%
O=C(Nc1cc(-c2nc3cc(Cl)ccc3o2)ccc1Cl)c1cccc2ccccc12 | -23.9% | -0.4% | 24.6% | 17.8µM*
COc1cc(/C=N/OCC(=O)NC23CC4CC(CC(C4)C2)C3)ccc1OCc1ccccc1 | 42.7%[1.84 µM] | · | · | ·
COc1ccc(CCNC(=O)C(=O)NCC(c2cccnc2)N2CCN(c3ccccc3)CC2)cc1 (stereo unspecified) | -2.0% | 1.0% | 12.6µM* | -63.7%
O=C(CCCc1ccccc1)c1ccc2c(c1)OCCO2 | 12.6µM* | 10µM* | · | ·
CCC(=O)Nc1cccc(-c2cn3c(C)csc3n2)c1 | 18.2% | -12.4% | 20.4% | 12.2%
CCCCN1C(=O)c2[nH]nc(-c3ccccc3O)c2C1c1ccc(OCc2ccccc2)cc1 (stereo unspecified) | 17.1% | 34.7% | 25.1µM* | -89.8%
O=C(NCCc1ccccc1)C(=O)NCC(c1cccnc1)N1CCN(c2ccccc2)CC1 (stereo unspecified) | -5.4% | 2.9% | ? | -40.5%
CC(C)c1ccc(CNC(=O)c2ccc(N3CCCC3)c(NC(=O)NCc3ccccc3)c2)cc1 | 21.1% | 11.5% | 25.1µM* | -19.4%
CCc1ccc(CN(Cc2cn[nH]c2-c2ccc(OC)cc2)C(=O)Nc2ccc(Br)cc2)cc1 | 3.6% | -2.8% | 14.1µM* | -58.1%
COc1cc(Cl)c(NS(=O)(=O)c2ccc3c(c2)CC(C)N3C(=O)C2CCC2)c(OC)c1 (stereo unspecified) | -9.3% | 18.9% | 8.91µM* | -86.9%
CCCCC(=O)O[C@]1(C(=O)CO)[C@@H](C)C[C@H]2[C@@H]3CCC4=CC(=O)C=C[C@]4(C)[C@@]3(F)[C@@H](O)C[C@@]21C | · | · | -2.8% | -7.8%
Cc1cccc(N2CCN(C(=O)C3CCN(S(=O)(=O)c4c(C)noc4C)CC3)CC2)c1C | -15.2% | 1.8% | 14.1µM* | -38.3%
CCCS(=O)(=O)c1ncc(Cl)c(C(=O)Nc2c(C(=O)Nc3ccccc3)oc3ccccc23)n1 | 15.8µM* | -29.1% | 13.2% | -12.0%
O=C(O)[C@H](CC(=O)N1C[C@@H]2CCCC[C@H]2C1)Cc1ccccc1 | · | · | 13.3% | -3.8%
O=C(Nc1ccc(Oc2ccccc2)cc1)c1ccc(F)c(S(=O)(=O)N2CCN(c3cccc(Cl)c3)CC2)c1 | 8.1% | 1.3% | ? | -43.8%
CCCc1nn2c(C)c(-c3ccccc3)nc2s1 | 10µM* | 7.94µM* | 76.5% | ?
O=C(NCC(c1cccnc1)N1CCc2ccccc2C1)C(=O)Nc1ccccc1 (stereo unspecified) | -9.7% | 1.9% | -14.1% | -3.2%
COc1ccc(NC(=O)CSc2nnc(NC(=O)Nc3ccc(OC)cc3)s2)cc1 | 21.6% | ? | 38.6% | ?
O=C(Nc1ccc(Oc2ccccc2)cc1)c1ccc(F)c(S(=O)(=O)N2CCN(c3ccccc3F)CC2)c1 | 15.9% | 0.5% | 2µM* | -44.4%
COc1ccc(CNC(=O)c2cnn(-c3ccc(C)cc3)c2-n2cccc2)cc1OC | 17.7% | 24.2% | 15.8µM* | -37.4%
COc1ccc(CNC(=O)c2nc(S(=O)(=O)Cc3ccccc3)ncc2Cl)cc1 | 12.6µM* | -4.2% | ? | -90.7%
O=C(CCN1CCN(C(=O)OCc2cc(Cl)cc(Cl)c2)CC1)c1ccc2[nH]c(=O)oc2c1 | · | · | 3.3% | ?
COCCCNC(=O)c1oc2c(c1C)-c1nn(Cc3ccc(Cl)cc3)cc1CC2 | -8.0% | 24.7% | ? | -41.2%
Cc1cccc(N2CCN(S(=O)(=O)c3cc(C(=O)Nc4ccc(Oc5ccccc5)cc4)ccc3F)CC2C)c1 (stereo unspecified) | 8.9% | 7.3% | 1µM* | -46.1%
COc1cc(C(C)=O)ccc1OCCCN1CCC(c2noc3cc(F)ccc23)CC1 | · | · | -3.0% | 4.2%

Bioassay records: PubChem, National Center for Advancing Translational Sciences (NCATS)
